Assay outcomes from PubChem BioAssay.
This is a sample that favours compounds with a hit; in the whole collection about 10% have one here.
JMJD2A Tudor: blocks the human JMJD2A Tudor domain; 4.4% of 390,000 active; O75164; Potency, µM (highest dose often 114 µM), for the others: top-dose activity change, negative = inhibition, most hits filed as inhibitors; AlphaScreen JMJD2A-Tudor / H3K4me3 peptide binding; AID 504339; also: % is scaled to controls: 0 for no effect and ±100 for the full control effect; nearly all actives have a fitted effect of over 50% in size
G9a inh: inhibitors of human histone lysine methyltransferase G9a; Q96KQ7; G9a H3K9 monomethylation, AlphaScreen, 2 h; Potency, µM (titrated, usually from 102 µM), for the others: at the top dose activity, negative = inhibition, actives largely listed as inhibitors; 8.8% of 350,000 active; AID 504332; also: % is scaled to controls: 0 for no effect and ±100 for the full control effect; nearly all actives have a fitted effect of over 75% in size
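Compounds were preincubated with 20 nM G9a for 15 min, after which biotinylated H3K9 peptide (500 nM) and SAM (20 uM) started a 2 h room-temperature reaction. Monomethylated product was quantified by antibody-based AlphaScreen chemiluminescence.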
HP1b binding inh: blocks HP1-beta chromodomain binding to methylated histone tails; P83916; AlphaScreen HP1-beta / biotin-H3K9me3 peptide binding; Potency, µM (highest dose often 114 µM), for inactives: at the top dose activity change, negative = inhibition, actives largely listed as inhibitors; 0.56% of 390,000 active; AID 540317; also: nearly all actives have a fitted effect of over 70% in size
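Compound inhibition of the preformed complex between 50 nM HP1-beta and 50 nM biotinylated H3K9me3 peptide was read by AlphaScreen. Buffer was PBS pH 7.4 with 0.01% Tween-20. Incubations ran 30 min at room temperature, with 10 ug/mL donor/acceptor beads.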
GLS inh: blocks human kidney-isoform glutaminase activity | O94925 | GLS enzymatic activity, qHTS titration | Potency, µM (titrated, usually from 45.5 µM), for inactives: top-dose activity change, negative = inhibition, hits mostly inhibitors | 0.21% of 410,000 active; also: % is scaled to controls: 0 for no effect and ±100 for the full control effect
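Enzyme dispensed in phosphate buffer (45 mM, pH 8.2, 0.02% Tween-20), compounds pinned in, then 1 mM L-glutamine solution and the glutamate oxidase–HRP–Amplex Red mix added; fluorescence read immediately and again after 30 min at room temperature.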
BAZ2B inh: blocks human BAZ2B | Q9UIF8 | AlphaScreen BAZ2B-H3K14Ac peptide displacement | Potency, µM (titrated, usually from 114 µM), for the others: at the highest dose activity change, negative = inhibition, most hits filed as inhibitors | 4.4% of 360,000 active | AID 504333; also: % is scaled to controls: 0 for no effect and ±100 for the full control effect; nearly all actives have a fitted effect of over 60% in size
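Protein-peptide AlphaScreen: BAZ2B 50 nM, b-H3K14Ac 50 nM, 1x PBS pH 7.4 + 0.01% Tween-20. Preincubation 30 min RT; cpd 30 min RT (top 110 uM); beads 20 min RT, light-protected.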
Numbers without * were called inactive; u = inconclusive; x = no result given; ! = not active in a repeat; [ ] = dose if it differs, or a comment. Calls follow the shape of the dose curve; as a rule, active = well fitted curve in the direction sought with a large enough effect; inconclusive = small, poorly fitted or top-dose-only effect, or another doubt; inactive = no such curve, though single readings can be large; an effect the other way counts as inactive or inconclusive. Potency is read from the fitted curve at half-maximal effect.

SMILES | JMJD2A Tudor | G9a inh | HP1b binding inh | GLS inh | BAZ2B inh
CCC1(c2ccccc2)NC(=O)N(CC(=O)Nc2ccccc2N2CCCC2)C1=O (stereo unspecified) | -34% | 40µM* | -4% | -27% | -13%
Cn1c(=O)c2c(-c3ccccc3)n(CCCN3CCOCC3)cc2n(C)c1=O | -31% | -7%[12.7 µM] | 1% | 2% | -29%
CC1=CC2=NC(=O)/C(=C\c3cccn3CCOc3ccccc3C)C(=N)N2O1 | u | -49% | -24% | 12% | u
Cc1ccc(C(=O)NC(NCc2ccccc2)C(Cl)(Cl)Cl)cc1 (stereo unspecified) | -12% | 5% | 26% | -4% | 0%
N#C/C(=C\c1cn(CC(=O)O)c2ccccc12)C(=O)NCc1ccccc1 | u | 45µM* | 32% | 2% | -19%
OCCNc1nc(Nc2cccc(O)c2)nc2ccccc12 | -21% | 71µM* | 13% | 0% | -33%
O=C(CSc1ncc(-c2ccccc2)n1C1CCCC1)N1CCc2ccccc21 | -26% | 32µM* | -8% | -4% | u
COc1ccc(C(=O)NNC(=O)CSc2nc3c([nH]2)c(=O)n(C)c(=O)n3C)cc1 | 1% | 22µM* | 37% | 26% | -14%
CCOc1ccc(C2/C(=C(/O)c3ccc(S(=O)(=O)N4CCCCC4)cc3)C(=O)C(=O)N2CCCOC)cc1OC (stereo unspecified) | -4% | 79µM* | 35% | -3% | -22%
CCN(CC)CCC(c1cc(OC)c(OC)c(OC)c1)c1c(OC)cc(OC)c2c1OC(=O)CC2c1ccc(N(C)C)cc1 (stereo unspecified) | 32µM* | x | -33% | x | x
CCOC(=O)c1c(C)[nH]c(/C(C)=N/O)c1C | -16% | 13%[12.7 µM] | -10% | 18% | u
CSCC[C@H](NS(=O)(=O)c1ccc(C(C)=O)cc1)c1nnc2ccccn12 | 0% | 45µM* | 46% | -12% | 56µM*
COc1ccccc1C1C(C(=O)c2ccc(C)o2)=C(O)C(=O)N1c1cc(C)on1 (stereo unspecified) | -10% | 89µM* | 22% | -7% | u
COc1cc(-c2nc3ccccn3c2/N=C/c2cc(OC)c(OC)c(OC)c2)ccc1O | 45µM* | x | -59% | 20% | x
CN(C)c1ccc(/C=C(/C#N)C(=O)NCc2ccccc2)o1 | -1% | 3.5µM* | 40% | 4% | -11%
Cc1cc(C)c2[nH]c(=O)c(CN(CC3CCCO3)C(=O)c3cnccn3)cc2c1 (stereo unspecified) | -13% | -33% | 27% | -1% | -5%
CC(=O)c1ccc(N=Nc2c(C)[nH]n(-c3ccccc3)c2=O)cc1 | u | 3.5µM* | u | 14% | 32µM*
COc1cccc(C2C(C(=O)c3cc4ccccc4o3)=C(O)C(=O)N2c2cc(C)on2)c1OC (stereo unspecified) | u | 45µM* | 2% | 9% | -28%
CC1(c2ccccc2)NC(=O)N(CC(=O)Nc2ccc(N3CCOCC3)cc2N2CCOCC2)C1=O (stereo unspecified) | 1% | 56µM* | 5% | -1% | 5%
COc1ccc(CC(CC(=O)O)C(=O)NCc2ccccc2)cc1 (stereo unspecified) | -10% | 56µM* | 27% | 11% | -30%
O=C(CSc1nnc(NC(=O)C2CCC2)s1)Nc1ccc(N2CCOCC2)cc1 | -10%[57.1 µM] | 50µM* | -17% | 10% | -8%
COc1ccc(C(C)=O)c(OC(=O)c2ccco2)c1 | 4% | 45µM* | 33% | 11% | u
CC(C)CC(=O)n1sc(NC(=O)c2ccccc2)nc1=O | -4% | 1%[2.33 µM] | 40% | 2% | 6%
Cc1ccc2nc(CSc3nnc(NC(=O)c4ccc(C(C)(C)C)cc4)s3)cc(=O)n2c1 | -15% | 6%[59 µM] | 13%[57 µM] | -6% | 3%
O=C(OCCCc1ccncc1)c1ccc(S(=O)(=O)N2CCOCC2)cc1 | -21% | -8% | 28% | 15% | 2%
SMILES | JMJD2A Tudor | G9a inh | HP1b binding inh | GLS inh | BAZ2B inh
CCN1CCc2nc(NC(=O)c3ccccc3)sc2C1 | -16% | u | 25% | 0% | -18%
O=C(CSc1nnc(-c2cccnc2)n1C1CCCCC1)NC1CCCCC1 | -4% | -8% | 17% | 0% | 10%
CCc1ccc2oc(-c3cc(N)ccc3Cl)nc2c1 | -5% | -20%[12.7 µM] | 7% | 3% | u
Cc1cc(C)c2nc3nc(C)c(C)cc3c(N)c2c1 | -2% | 50µM* | 12% | -5% | -24%
COC(=O)c1ccccc1NC(=O)N1CCN(S(C)(=O)=O)CC1 | 0% | -27% | 44% | -9% | -7%
S=C(Nc1ccc(N2CCOCC2)cc1)Nc1ccc2nc(-c3ccco3)c(-c3ccco3)nc2c1 | u | 32µM* | -53% | 39% | u
N#C/C(=C\c1ccc(N2CCCCC2)o1)C(=O)Nc1cccc(Br)c1 | -1% | u | -4% | u | -10%
CSc1ccccc1Sc1cc(C(=O)O)c2ccccc2n1 | 3% | 10µM* | 23% | 15% | -1%
CCOC(=O)c1[nH]c2ccccc2c1NC(=O)c1cc(Cl)ccc1Cl | -27% | -33%[59 µM] | 5% | -2% | -16%
C[C@@H]1CN([C@H](C)CO)S(=O)(=O)c2ccc(-c3ccc(C#N)cc3)cc2O[C@H]1CN(C)C(=O)Nc1cc(F)ccc1F | x | x | x | 5% | x
N#C/C(=C/c1ccccc1)C(=O)NCc1ccccc1 | -6% | -8%[59 µM] | 19% | 2% | -15%
COc1cc(C(CCN2CCCC2)c2c(OC)cc(OC)c3ccc(=O)oc23)cc(OC)c1OC (stereo unspecified) | -14% | 28%[12.7 µM] | 29% | 18% | -3%
CCN1CCN(CCNC(=O)c2ccc(/C=C3/Sc4ccccc4N(Cc4cccc(Cl)c4)C3=O)cc2)CC1 | 22µM* | 40µM* | u | u | -37%
O=C(NCc1ccco1)c1ccc(C(=O)NCc2ccco2)cc1 | -24% | x | 6% | 8% | x
COc1ccc(-c2cc(-c3n[nH]c(=S)n3-c3ccccc3Cl)[nH]n2)cc1 | -20% | 7.9µM* | 20% | -21% | -35%
CCc1nnc(NC(=O)CCC(=O)NC2CCCCCCC2)s1 | -17% | 12% | 0%[57 µM] | -5% | -20%
O=C1C(=O)N(Cc2ccncc2)C(c2ccccc2F)/C1=C(\O)c1ccc2c(c1)OCCO2 (stereo unspecified) | -23% | 40µM* | 26% | -2% | -28%
CC/C(=C\C(=O)c1cccnc1)Nc1ccc(C)c(C)c1 | 50µM* | 40µM* | u | 10% | -54%
COc1cccc(C2/C(=C(\O)c3ccc4c(c3)OCCO4)C(=O)C(=O)N2Cc2cccnc2)c1 (stereo unspecified) | -14% | 56µM* | 43% | 1% | -36%
COCCn1nnnc1C(CC(C)C)N1CCN(c2nc3ccccc3s2)CC1 (stereo unspecified) | -10% | 7% | 27% | -3% | 1%
CC1CCN(Cc2nnnn2-c2ccc(Cl)cc2)CC1 | 0% | -1%[59 µM] | 25% | -10% | -2%
CCOc1cccc(-c2nnc3sc(-c4ccco4)nn23)c1 | -32% | 7.9µM* | -11% | -1% | 4%
N#CC1=C(N)OC2=C(CCC/C2=C/c2ccoc2)C1c1ccoc1 (stereo unspecified) | x | 16µM* | x | x | u
